Here are results for 13 compounds from PubChem BioAssay (NCATS).

Structures are written as SMILES. Inconclusive results are not listed. Unmarked numbers belong to inactive results. Activity calls are given as the source filed them. Calls come from the whole dose curve; as a rule, active = well fitted cell-killing curve with a large enough effect; inconclusive = small, poorly fitted or top-dose-only effect, or effect the other way; inactive = flat fitted curve, though single readings scatter.
% is set by controls: 0 for no effect and ±100 for the full control effect; potency is the fitted concentration of half-maximal effect.

The subject of the assay is HeLa. The assay can be described thus: Primary qHTS to identify gynecologic anti-cancer compounds using libraries of approved drugs and bioactive compounds (AID 1345084). Note: nearly all actives have a fitted effect of over 55% in size. The settings on record: Gynecologic cancer cell panel viability, ATPlite luminescence, 48 h; series mostly up to 57.5 µM; activity change, negative = cytotoxicity: at the top concentration. An outline of the steps: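 Cytotoxicity screen measuring ATP content by luciferase luminescence. Each compound is applied at five concentrations for 48 h at 37 C with 5% CO2.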
In general terms: Quantitative high-throughput screening tests each substance at several concentrations.
For `Cc1cnc(Nc2ccc(F)cc2Cl)nc1-c1c[nH]c(C(=O)N[C@H](CO)c2cccc(Cl)c2)c1`, the Potency is 31.6 µM (active).
`COC(=O)Nc1ccc(-c2nc(N3CCOCC3)c3cnn(C4CCN(Cc5cccnc5)CC4)c3n2)cc1`: the Potency was 25.1 µM (active).
Take `C=CC(=O)Nc1cc2c(Nc3ccc(F)c(Cl)c3)ncnc2cc1OCCCN1CCOCC1`: the “activity change, negative = cytotoxicity” value is -3.94%.
Consider `O=C(Nc1ncc(-c2cc(C(F)F)nn2-c2c(Cl)cccc2Cl)s1)C1CC1`, for which the Potency is 2.51 µM (active).
Turning to `CC(C)(O)c1cc2nc(-c3cnc(N)nc3)nc(N3CCOCC3)c2s1`, the Potency is 3.98 µM (active).
Regarding `Nc1ncnc2c1c(-c1cnc3[nH]ccc3c1)nn2C1CCCC1`, the Potency is 10 µM (active).
For the compound `Cc1cc(C(=O)N2CCN(c3cccc(Cl)c3)CC2)n(-c2ccccc2)n1`, the Potency was 8.91 µM (active).
In the case of `Fc1cc(-c2cccc3ncc(-c4cnn(C5CCNCC5)c4)nc23)cc(F)c1CN1CCOCC1`, the “activity change, negative = cytotoxicity” value was -26.7%.
As to `CNC(=O)c1ccccc1Nc1nc(Nc2ccc(N3CCOCC3)cc2OC)ncc1Cl`, the Potency is 5.01 µM (active).
Turning to `COC(=O)C1=C(C)NC(C)=C(C(=O)OCCN2CCN(C(c3ccccc3)c3ccccc3)CC2)C1c1cccc([N+](=O)[O-])c1` (stereo not drawn), the “activity change, negative = cytotoxicity” value was -21.1%.
As to `CN1CCN(Cc2ccc(NC(=O)Nc3ccc(Oc4cc(NC(=O)C5CC5)ncn4)cc3)cc2C(F)(F)F)CC1`, the Potency was 0.891 µM (active).
As for `COc1cc2c(Oc3ccc(NC(=O)C4(C(=O)Nc5ccc(F)cc5)CC4)cc3F)ccnc2cc1OCCCN1CCOCC1`, the Potency is 6.31 µM (active).
In the case of `Nc1nc(Nc2ccc(S(N)(=O)=O)cc2)nn1C(=O)c1c(F)cccc1F`, the Potency was 22.4 µM (active).
